Only some compounds are listed: those with a hit (about 3.1% of all), similar ones and a draw of the others.
Tau fluor counter – counter-screen for tau fibril formation inhibitors; Potency, µM (titrated, usually from 57.7 µM), without a hit: at the top dose activity change, negative = decrease; AID 1463; 0.93% of 280,000 active; tau K18 P301L Alexa594 fluorescence, heparin fibrillization; further: nearly all actives have a fitted effect of over 55% in size
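Human tau K18 P301L (15 uM unlabeled, 0.24 uM Alexa 594-labeled) in 100 mM sodium acetate pH 7 with 20 uM heparin, 6 hr at 37 C. ThT 30 uM added, 1 hr ambient; Alexa 594 FP and total fluorescence read at 555/632 nm.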
TRb SRC2 PPI – disrupts binding of human TR beta to SRC2 | Potency, µM (top dose mostly 106 µM), inactives show at the highest dose activity change, negative = inhibition, most hits filed as inhibitors | AID 1469 | TRbeta-SRC2 peptide binding, fluorescence polarization; receptor liganded with 1 µM T3 | P10828 | 0.065% of 280,000 active;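 further: plate controls were bound peptide for no effect and peptide without receptor for full effect; nearly all actives have a fitted effect of over 50% in size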
Target sequence (P10828 whole entry, looked up): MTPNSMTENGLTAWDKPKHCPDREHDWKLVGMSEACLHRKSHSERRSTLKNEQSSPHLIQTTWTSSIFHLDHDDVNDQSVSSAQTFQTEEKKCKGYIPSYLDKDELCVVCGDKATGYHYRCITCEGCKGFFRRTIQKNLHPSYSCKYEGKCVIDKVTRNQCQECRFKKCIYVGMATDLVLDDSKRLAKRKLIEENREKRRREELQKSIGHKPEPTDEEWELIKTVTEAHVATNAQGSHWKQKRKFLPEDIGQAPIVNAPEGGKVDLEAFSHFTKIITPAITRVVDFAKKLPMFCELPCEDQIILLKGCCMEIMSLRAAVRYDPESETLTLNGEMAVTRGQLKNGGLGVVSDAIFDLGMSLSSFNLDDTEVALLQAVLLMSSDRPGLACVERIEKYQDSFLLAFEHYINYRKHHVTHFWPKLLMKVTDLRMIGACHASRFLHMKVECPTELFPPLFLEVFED
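Read-out is fluorescence polarization (555 nm excitation, 632 nm emission) of a Texas Red SRC2 coactivator peptide; loss of signal reflects blocked binding to human TRb ligand-binding domain in the presence of 1 uM T3.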
Tau fibril FP – tau fibrillization inhibition (FP) | P10636 | K18 P301L tau heparin fibrillization, Alexa594 FP, 6 h | Potency, µM (highest dose often 57.7 µM), for the others: at the highest dose activity, negative = inhibition, usual class: inhibitors | 0.39% of 280,000 active | AID 1468; further: nearly all actives have a fitted effect of over 55% in size
Target sequence (P10636 561-689 P618L limits assumed): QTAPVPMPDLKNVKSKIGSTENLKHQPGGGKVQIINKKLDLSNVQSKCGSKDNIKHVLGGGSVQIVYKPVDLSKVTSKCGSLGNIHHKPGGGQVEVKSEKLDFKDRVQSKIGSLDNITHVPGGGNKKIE
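Steps: dispense K18 P301L tau (15 uM plus 0.24 uM Alexa 594 tracer, final) in pH 7 sodium acetate; add compound; add heparin (20 uM final); incubate 6 hr, 37 C; add ThT (30 uM final); after 1 hr ambient, read FP.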
Tau ThT inhib – inhibitors of human tau fibril formation, thioflavin T binding; recombinant tau K18 P301L (four-repeat tau fragment), heparin-induced fibrillization, ThT fluorescence; Potency, µM (series often up to 57.4 µM), without a hit: top-dose activity, negative = inhibition, most hits filed as inhibitors; 2.1% of 270,000 active; further: nearly all actives have a fitted effect of over 55% in size
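Aggregation was driven by heparin (20 uM final) acting on recombinant tau […] bearing P301L in 100 mM sodium acetate pH 7; fibrils were detected with Thioflavin T.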
TexasRed fluor – Texas Red fluorescence interference in TRb-SRC2 counter-screen; TRb/SRC2 Texas Red total fluorescence interference; AID 1479; Potency, µM (titrated, usually from 106 µM), for the others: at the highest dose fluorescence change, negative = quenching; 0.29% of 280,000 active; active means well fitted curve in either direction with a large enough effect; inconclusive means small, poorly fitted or top-dose-only effect
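Human TRb ligand-binding domain at 0.6 uM with 20 nM Texas Red SRC2 peptide in Tris buffer containing 1 uM T3 and 5% DMSO, incubated with compound 5 h at ambient temperature. Total fluorescence (555/632 nm) calculated as parallel + 2 × perpendicular.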
* marks the source's active call; other numbers are inactive results; ? = inconclusive; . = no result shown; ! = not active in a repeat; [ ] = another dose, or the depositor's remark. Unless noted, the call rests on the fitted dose curve; in most records, active means well fitted curve in the direction sought with a large enough effect; inconclusive means small, poorly fitted or top-dose-only effect, or another doubt; inactive means no such curve, though single readings can be large; an effect the other way counts as inactive or inconclusive. Unless noted, on the % scale 0 is the no-effect control and ±100 the full control effect; potency means the concentration at half of the fitted maximal effect.

SMILES	Tau fluor counter	TRb SRC2 PPI	Tau fibril FP	Tau ThT inhib	TexasRed fluor
O=C(COc1ccc([N+](=O)[O-])cc1)NCCc1nc2ccccc2[nH]1	-6%	4%	0%	-8%	-1%
CC(NCc1ccc(S(N)(=O)=O)cc1)C(=O)N1c2ccccc2CC1C (stereo unspecified)	-6%	-3%	2%	1%	2%
COc1cccc(Nc2nc(-c3sc(NC(=O)c4ccco4)nc3C)cs2)c1	?	10%	?	10µM*	3%
CCCCCCCCCCCCCCCCCC#N	.	-2%[201 µM]	.	.	4%[201 µM]
O=C(O)c1cccc(S(=O)(=O)Nc2ccc3[nH]c(=O)[nH]c3c2)c1	?	-1%	-12%	?	-4%
CC(=O)N1CCN(c2ccc([N+](=O)[O-])cc2)CC1	10%[2.34 µM]	3%	-10%	1%	-1%
CCOC(=O)/C(C#N)=C/C=C1\C=Cc2ccccc2N1CC	-30%	-2%	-10%	1.6µM*	0%
CCCCc1ccc(C2C(C#N)=C(N)SC(N)=C2C#N)s1	25µM*[quencher]	5%	?	25µM*	-1%
CC1=NN(C(N)=S)C(=O)C1N=Nc1cccc(C)c1 (stereo unspecified)	-13%	-1%	0%	?	-6%
CCN1CC=C2C(C#N)=C(N)C(C#N)(C#N)C(c3cc(Cl)ccc3Cl)C2C1 (stereo unspecified)	-25%	-14%	?	13µM*	9%
O=C(CSc1ccccc1)Nc1nnc(COc2ccc(Cl)cc2)s1	?	-8%	?	28µM*	-5%
C/C(CC(=O)N1CCN(C=O)CC1)=N\NC(=O)c1ccc([N+](=O)[O-])cc1	12%[2.34 µM]	1%	-13%	-9%	-4%
C=C1CCN(C(Cc2ccccc2)C(=O)O)S(=O)(=O)c2ccccc21 (stereo unspecified)	.	6%	.	.	-1%
CCCCCCCCCCCCCCC	.	5%[201 µM]	.	.	-1%[201 µM]
Oc1ccc(/C=N/N=C(c2ccccc2)c2ccccc2)c(O)c1O	13µM*[quencher]	2%	?	8.9µM*	-13%
CC1CCN(c2ccc(-c3cccc(NS(=O)(=O)c4ccc(F)cc4F)c3)nn2)CC1	-19%	-19%	-7%	-4%	8.9µM*[quencher]
CCOC(=O)C1=C(C)Nc2sc(C(=O)c3ccc(F)cc3)c(N)c2C1c1ccc(C(=O)OC)cc1 (stereo unspecified)	16µM*[quencher]	8%	?	-2%	-3%
COc1cccc(C(=O)C(C#N)=C(SC)SC)c1	-19%	-2%	?	25µM*	-1%
NC(=S)Cc1nc(-c2ccccc2)cs1	?	-3%[53 µM]	?	20µM*	-3%[53 µM]
CN(C)c1ccc(/C=C2\N=C(c3ccc(Cl)c([N+](=O)[O-])c3)NC2=O)cc1	?	6%	-15%	0.89µM*	5%
COc1ccccc1Nc1nc(C)cs1	?	8%	?	22µM*	0%
CCn1cc(S(=O)(=O)c2ccccc2)c(=O)c2cc(F)c(N3CCCC3)cc21	0%	3%	0%	3%	10%
Cc1ccc(N2CC(NC(=O)/C=C\c3ccc4c(c3)OCO4)CC2=O)cc1C (stereo unspecified)	-20%	9%	1%	-16%	0%
Cc1cccc(N=C2NC(=O)/C(=C/c3cccn3C)S2)c1	-29%	0%	5%	7.9µM*	-2%
Cc1ccc(NC(=O)C(Cc2c[nH]c3ccccc23)NC(=O)OCC(C)C)cc1 (stereo unspecified)	20µM*[quencher]	-4%	2%	-14%	3%
SMILES	Tau fluor counter	TRb SRC2 PPI	Tau fibril FP	Tau ThT inhib	TexasRed fluor
Cc1ccc(NC(=O)COc2ccccc2C(=O)Nc2ccccc2)cc1Cl	?	13%	4.5µM*	-1%	0%
Cc1ccc(-c2nc3ncccc3o2)cc1NC(=O)c1ccc(-c2cccc(Cl)c2C)o1	3%	-7%	1%	-2%	-9%
COC(=O)[C@@H]1CCCN1C(=O)CCc1nnc(CCC2CCCCC2)o1	7%	5%	0%	-4%	-3%
CC12C=C(/C=C/c3ccc(F)cc3)C(C)(C1)C(c1ccc(F)cc1)CC2=O (stereo unspecified)	-18%[11.6 µM]	4%[11.2 µM]	6%[11.6 µM]	-16%[11.5 µM]	1%[11.2 µM]
Cc1ccc(N2CC(C(=O)O)CC2=O)cc1 (stereo unspecified)	-6%	3%	-7%	-3%	-1%
Cc1ccc(CSc2nnc3c(n2)OC2(Nc4ccccc4-3)C(=O)Nc3ccc(F)cc32)cc1 (stereo unspecified)	?	-19%	?	28µM*	1%
CCS(=O)(=O)c1ccc2oc(Nc3cc(C)cc(C)c3)nc2c1	?	-2%	0%	-11%	0%
Brc1cc(Oc2cc(Br)c(Br)c(Br)c2Br)c(Br)c(Br)c1Br	.	-4%[201 µM]	.	.	1%[201 µM]
O=c1cc(CSc2ccccc2)[nH]c2ccc(F)cc12	1%	1%	2%	0%	-3%
CCC(=C(c1ccc(OC)cc1)c1ccc(OC)cc1)c1cn(CC(O)CN(CCO)CCO)c2ccccc12 (stereo unspecified)	13µM*[quencher]	0%	1%	?	-1%
Nc1nn2c(C(F)(F)F)cc(=O)[nH]c2c1N=Nc1cccc(F)c1	?	9%	-15%	7.9µM*	?
O=C1/C(=C/c2cccnc2)CCC/C1=C\c1cccnc1	-16%	-7%	?	6.3µM*	3%
O=C1/C(=C/c2ccccc2[N+](=O)[O-])COc2ccccc21	?	4%	?	13µM*	-1%
CCOC(=O)N1CCC(=NNC(=O)c2ccc(O)cc2)CC1	-5%	-1%	14%	-7%	-1%
C=C1C(CCl)(CCl)C2(Cl)C(Cl)C(Cl)C1(Cl)C2(Cl)Cl (stereo unspecified)	.	16%	.	.	-2%
CCCc1[nH]nc2c1C(c1cccnc1)C(C#N)=C(N)O2 (stereo unspecified)	?	1%	?	18µM*	0%
CNC[C@H](O)c1ccc(O)c(O)c1	?	1%	13µM*!	14µM*!	1%
CN(C)c1ccc(N=Cc2nc(-c3ccccc3)oc2OC(=O)c2cccc(Cl)c2)cc1	?	-20%	?	7.9µM*	1%
COc1cc(/C=N/N=C2/C(=O)Nc3ccccc32)cc(OC)c1O	?	0%[53 µM]	?	11µM*	-6%[53 µM]
Cn1c(SCc2cccc(F)c2)nc2c([nH]c3ccccc32)c1=O	-6%	-2%	-4%	11%	?
N#CC1=C(Nc2ccccc2Cl)SC(c2ccccc2O)NC1=O (stereo unspecified)	-25%	5%	32µM*	?	-3%
